Screening results (PubChem BioAssay)
Tat transport = inhibitors of E. coli Tat protein transport; E. coli MC4100 TorA-mCherry Tat export, fluorescence; inhibition, % at 10 µM; 340,000 compounds, 0.036% hits;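 active = mean replicate inhibition at least 50% and at least half of replicates individually reaching 50%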;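 also: exported cargo escapes ClpAP degradation while cytoplasmic cargo is degraded and loses fluorescence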
E coli growth-1 = inhibitors of Escherichia coli growth. OD600, 23 h; stronger effect = lower value. OD600 absorbance (test concentration not listed). 330,000 compounds, 0.21% hits. AID 1053175;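 active = OD600 absorbance below the run mean of sample wells minus 3.6 SD, in any replicate, cut at about 0.56 in these data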
E coli growth-2 = counter-screen for AddAB inhibitors: E. coli growth inhibition; E. coli V3065 growth, OD600 absorbance, 18 h; inhibition, % at 11.9 µM; 330,000 compounds, 0.27% hits;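 active = inhibition above the campaign's mean inhibition across all tested compounds plus 3 SD, cut at about 9.9% in these data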;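 also: uninfected addAB+ strain grown without phage in ampicillin broth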
AddAB inh = less growth of phage-infected E. coli with AddAB; 330,000 compounds, 0.29% hits; inhibition, % at 11.9 µM; E. coli expressing H. pylori AddAB, absorbance growth; in the data active = inhibition above about 12%
phage Ecoli inh = E. coli growth loss with phage present. inhibition, % at 11.9 µM. 360,000 compounds, 0.26% hits. growth absorbance; in the data active = inhibition above about 11%
AddAB conf = confirmation screen: growth loss of phage-infected E. coli expressing H. pylori AddAB; E. coli V3065 expressing H. pylori AddAB, T4 phage, OD; T4 phage with gene 2 nonsense mutations; inhibition, % at 11.9 µM; 880 compounds, 64% hits; AID 488942; shares compounds with AddAB inh;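 active = mean inhibition above a set limit taken from the earlier primary screen, cut at about 13% in these data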;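 also: higher means less bacterial growth since AddAB block lets phage replicate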
RecBCD counter = AddAB counter-screen: growth loss of RecBCD+ E. coli infected with mutant T4 phage. shares compounds with AddAB inh. E. coli V66 + mutant T4 phage, OD growth. inhibition, % at 11.9 µM. 880 compounds, 73% hits. AID 488955;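 active = mean inhibition above the mean of solvent-only control wells plus 3 SD, cut at about 4% in these data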;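 also: optical density read after an 18 h incubation at 37 °C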
Bact viability = counter-screen for AddAB inhibitors: inhibitors of bacterial viability | shares compounds with AddAB inh | AID 488956 | inhibition, % at 11.9 µM | 880 compounds, 35% hits | absorbance (AddAB counterscreen); in the data active = inhibition above about 25%
RecBCD conf = growth loss of phage-infected V66 E. coli, RecBCD confirmation screen | E. coli V66 + T4 2- phage, growth OD | 890 compounds, 45% hits | AID 651982 | inhibition, % at 11.9 µM | shares compounds with phage Ecoli inh;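 active = mean inhibition over triplicates exceeding the hit threshold derived in the original primary screen, cut at about 11% in these data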
Ecoli viability = counter-screen for RecBCD inhibitors: inhibitors of bacterial viability | shares compounds with phage Ecoli inh | E. coli viability, absorbance (OD) growth | inhibition, % at 11.9 µM | 890 compounds, 29% hits | AID 651983; in the data active = inhibition above about 20%;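 also: E. coli strain V66 grown with compound alone and no phage infection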
AddAB phage OD = growth loss of phage-infected AddAB E. coli, RecBCD counter-screen | 890 compounds, 45% hits | E. coli expressing H. pylori AddAB + T4 phage, OD growth; gene 2 mutant T4, recBCD-deleted host | inhibition, % at 11.9 µM | shares compounds with phage Ecoli inh;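 active = mean inhibition above the solvent-only control wells' mean plus 3 SD, cut at about 22% in these data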;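 also: higher means less bacterial growth from phage killing when AddAB is blocked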
Each line names hits and unclear results; the compound was inactive in the other large screens (follow-up assays come after a bar, where shown). Shown are actives, neighbours in structure and some others; about 0.51% of the full set was active somewhere.

CCC(ONc1ccccc1C(F)(F)F)(C(=O)NN(C)C)c1ccccc1 (centres undefined)	E coli growth-2 23, AddAB inh 101, phage Ecoli inh 17 | AddAB conf 98 | RecBCD counter 14 | Bact viability 62 | RecBCD conf 11 | Ecoli viability inactive | AddAB phage OD 103
CC(C)(C)Nc1nc(Cl)nc(Nc2ccccc2)n1	none
O=C(NC1CC1)C1=CC(c2coc3ccccc3c2=O)CC(OCc2ccc(CO)cc2)O1 (centres undefined)	none (no result: Tat transport, E coli growth-2, AddAB inh, phage Ecoli inh)
COc1cccc(/C=C2/SC(=S)N(CC(=O)NNC(=O)c3ccccc3O)C2=O)c1	AddAB inh 13, phage Ecoli inh 14 | AddAB conf 17 | RecBCD counter 14 | Bact viability inactive | RecBCD conf 11 | Ecoli viability inactive | AddAB phage OD inactive
COc1ccc(C=NNS(=O)(=O)c2ccc(NC(C)=O)cc2)cc1	none (no result: Tat transport, E coli growth-2, AddAB inh, phage Ecoli inh)
CCOC(=O)Nc1ccc(S(=O)(=O)Nc2onc(C)c2C)cc1	none (no result: Tat transport)
CCSc1nsc(NC(=O)Nc2cccc(F)c2)n1	E coli growth-2 25, AddAB inh 19, phage Ecoli inh 15 (no result: E coli growth-1) | AddAB conf 13 | RecBCD counter 16 | Bact viability inactive | RecBCD conf 16 | Ecoli viability inactive | AddAB phage OD 22
CN(C)c1ccc(C=NNC(=O)CCC(=O)NCc2ccccc2)cc1	none (no result: Tat transport, E coli growth-2, AddAB inh, phage Ecoli inh)
On1onc2c3cc(-c4ccccc4)nc3ccc21	E coli growth-1 0.469, E coli growth-2 11.5, phage Ecoli inh 12.7 | RecBCD conf inactive | Ecoli viability inactive | AddAB phage OD inactive
O=C(N/N=C/c1ccc([N+](=O)[O-])o1)c1ccncc1	E coli growth-2 18, AddAB inh 94, phage Ecoli inh 23 (no result: Tat transport, E coli growth-1) | AddAB conf 97 | RecBCD counter 19 | Bact viability 33 | RecBCD conf 16 | Ecoli viability inactive | AddAB phage OD 64
Cn1ccnc1C(=NNC(=O)c1ccc(O)cc1)c1cccc([N+](=O)[O-])c1	none (no result: Tat transport, E coli growth-2, AddAB inh, phage Ecoli inh)
c1ccc(-c2cc3c(ccc4nonc43)nn2)cc1	none
N#C/C(N=Nc1ccccc1O)=N\Nc1ccccc1O	E coli growth-2 22, AddAB inh 23, phage Ecoli inh 30 (no result: E coli growth-1) | AddAB conf 89 | RecBCD counter 27 | Bact viability 94 | RecBCD conf 25 | Ecoli viability 25 | AddAB phage OD 94
CN1C(=CC=C(C#N)C(=O)Nc2ccc(Cl)cc2)C(C)(C)c2ccccc21	none (no result: Tat transport, E coli growth-2, AddAB inh, phage Ecoli inh)
CN1CCN(C(c2ccc(C(F)(F)F)cc2)c2cc(Cl)c3cccnc3c2O)CC1 (centres undefined)	E coli growth-2 23, AddAB inh 18, phage Ecoli inh 24 (no result: Tat transport, E coli growth-1) | AddAB conf 14 | RecBCD counter 14 | Bact viability inactive | RecBCD conf inactive | Ecoli viability inactive | AddAB phage OD inactive
O=C(O)CC1S/C(=N/N=C/c2ccccn2)NC1=O (centres undefined)	E coli growth-2 19, AddAB inh 22, phage Ecoli inh 22 (no result: E coli growth-1) | AddAB conf 17 | RecBCD counter 18 | Bact viability inactive | RecBCD conf inactive | Ecoli viability inactive | AddAB phage OD inactive
CCn1cc(C(=O)O)c(=O)c2cc(F)c(N3CCN(C(=S)NC(=O)c4ccc(F)c(F)c4)CC3)cc21	Tat transport 91, E coli growth-1 0.07, E coli growth-2 98, AddAB inh 98, phage Ecoli inh 99 | AddAB conf 100 | RecBCD counter 87 | Bact viability 99 | RecBCD conf 103 | Ecoli viability 103 | AddAB phage OD 104
O=C(N/N=C/c1ccccc1)c1ccc2c(c1)OCO2	none (no result: E coli growth-1)
CCN1CCN(C(c2ccc(C(F)(F)F)cc2)c2ccc3cccnc3c2O)CC1 (centres undefined)	E coli growth-2 38, AddAB inh 26, phage Ecoli inh 21 | AddAB conf inactive | RecBCD counter 12 | Bact viability inactive | RecBCD conf inactive | Ecoli viability inactive | AddAB phage OD inactive
CCCC(=O)NC(Nc1ccc(S(=O)(=O)Nc2cc(C)on2)cc1)(C(=O)OCC)C(F)(F)F (centres undefined)	none
O=C1C2C(C(=O)N1/N=C/c1ccc([N+](=O)[O-])o1)C1C=CC2C12CC2 (centres undefined)	none (no result: E coli growth-1)
CC1CN(S(=O)(=O)c2c(F)cccc2F)CCN1S(=O)(=O)c1ccc2c(c1)OCCO2 (centres undefined)	none (no result: Tat transport, E coli growth-2, AddAB inh, phage Ecoli inh)
COc1ccc(-[n+]2c(C)cc(/C=C3\Sc4ccccc4N3C)cc2C)cc1	Tat transport 67, E coli growth-1 0.35, E coli growth-2 26, AddAB inh 27, phage Ecoli inh 22 | RecBCD conf 20 | Ecoli viability inactive | AddAB phage OD 48
Oc1ccccc1N=N/C(=N/Nc1ccccc1O)c1ccccc1	none (no result: E coli growth-1)
Clc1ccc(C2C3CN(CC4CCCCC4)C(c4ccccc4)C34CC2(c2ccccc2)C4)cn1 (centres undefined)	none (no result: Tat transport, E coli growth-2, AddAB inh, phage Ecoli inh)
O=[N+]([O-])c1cc(F)c2cccnc2c1O	E coli growth-1 0.083, E coli growth-2 54, AddAB inh 53, phage Ecoli inh 40 | AddAB conf 50 | RecBCD counter 49 | Bact viability 41 | RecBCD conf 53 | Ecoli viability 53 | AddAB phage OD 48
Cc1ccc(C(=O)NN=C/C=C/c2ccc(Br)cc2)cn1	none (no result: Tat transport, E coli growth-2, AddAB inh, phage Ecoli inh)
O=C(NN=Cc1c(O)ccc2ccccc12)c1ccc2c(c1)OCO2	E coli growth-2 21, AddAB inh 18, phage Ecoli inh 11 | AddAB conf inactive | RecBCD counter 10 | Bact viability inactive | RecBCD conf inactive | Ecoli viability inactive | AddAB phage OD inactive
